Among all 52,000 compounds or so, about 1,700 (3.3%) were called active. For the sample, actives were picked, then their nearest neighbours and some compounds at random. Values without a mark were called inactive. Rule as the data show it: active = survival mostly below about 52% (no sharp cut-off); inactive = mostly above about 56%.
Tested on: Wild type
Test: S. aureus survival, RN4220 and DeltatarO strains – OD600, teichoic acid synthesis inhibitors, primary screen (AID 463173)
Details: S. aureus RN4220 wild type/DeltatarO growth, OD600, 18 h, active compounds read low, screened at 18.75 µg/mL (by protocol)

First: CCN(c1ccccc1)S(=O)(=O)c1ccc(-c2cc(C)no2)s1
Second: Cc1cn2c(=O)cc(COc3ccccc3NC(=O)c3ccco3)nc2s1
The survival of the first is higher: 159% for the first, 83% for the second.

Compared with `NC(=S)N/N=C/c1ccccc1OCC(=O)O`, `CC(=O)N1SC(N)=NC1c1ccccc1` (stereo not given) is higher in survival: 96% for the first, 111% for the second.

Compared with `Cc1ccc(NC(=O)Cn2ccn(-c3ccc(F)c(F)c3)c(=O)c2=O)cc1C`, `Cc1ccc(C)c(NC(=O)CSc2nc(-c3ccccc3)c(C#N)c(=O)[nH]2)c1` is higher in survival: 78% for the first, 113% for the second.

First: Cc1ccc(CCNC(=O)c2oc(=O)c3ccccc3c2-c2ccc(C)cc2)cc1
Second: Cc1ccc(-c2c(C(=O)NCCc3ccc(Cl)cc3)oc(=O)c3ccccc23)cc1
The survival of the first is lower: 17% for the first, 57% for the second.

Compared with `Cc1ccc(-c2c(C(=O)NCCc3ccccc3)oc(=O)c3ccccc23)cc1`, `Cc1ccc(-c2c(C(=O)NCc3ccc(F)cc3)oc(=O)c3ccccc23)cc1` is lower in survival: 79% for the first, 76% for the second.

Going from `COc1ccccc1CCNC(=O)c1ccc2c(c1)c(C)c(C)n2Cc1ccc(Cl)cc1` to `O=C(c1ccc2c(c1)N(Cc1ccc(Cl)cc1)C(=O)c1ccccc1S2=O)N1CCOCC1` (stereo not given), the survival rises from 77% to 83%.

Going from `CC1(C)Cc2ccccc2-c2nnc(-c3ccccc3)n21` to `Cc1ccc2c(c1)-c1nc(-c3ccccc3)cc(-c3ccccc3)c1CO2`, the survival falls from 95% to 79%.

Compared with `Fc1ccc(Br)cc1C1C=C(c2ccc(Br)cc2)Nc2nnnn21` (stereo not given), `COc1ccc(C2C=C(c3ccc(Br)cc3)Nc3nnnn32)c(OC)c1` (stereo not given) is lower in survival: 81% for the first, 66% for the second.

Compared with `Cc1ccc(S(=O)(=O)N2CCCc3cc(NC(=O)c4ccc(C(F)(F)F)cc4)ccc32)cc1`, `CCOc1ccc(N(C)S(=O)(=O)c2ccc3c(c2)CCCN3C(C)=O)cc1` is lower in survival: 110% for the first, 75% for the second.

First: O=C(c1cnc2c(c1)COc1ccc(Cl)cc1-2)c1ccccc1O
Second: Cc1cc(O)c(C(=O)c2cnc3c(c2)COc2ccccc2-3)cc1Cl
The survival of the first is higher: 131% for the first, 64% for the second.

Compared with `Cc1ccc2c(c1)-c1ncc(C(=O)c3cc(Br)ccc3O)cc1CO2`, `Cc1ccc(C)c(CNC(=O)c2ccc3c(c2)nc2n3CCOC2)c1` is higher in survival: 56% for the first, 63% for the second.

Compared with `COc1ccc(C2=C(C)C(N3CCC(C(=O)NCc4ccco4)CC3)=NS2(=O)=O)cc1`, `CCOc1ccc(CNC(=O)c2ccc3c(c2)nc2n3CCOC2)cc1` is higher in survival: 56% for the first, 57% for the second.

Compared with `Cc1ccc(NS(=O)(=O)c2cc3[nH]c(=O)c(=O)[nH]c3cc2C)cc1N(C)C`, `Cc1c(C(=O)N2CCC(C)CC2)c(S(=O)(=O)Nc2cccc(C(F)(F)F)c2)c(C)n1C` is lower in survival: 81% for the first, 78% for the second.

Going from `CC1(CCC(=O)O)NNC(=S)NN1` to `O=C(NCc1ccccc1)c1ccc2c(c1)nc1n2CCOC1`, the survival falls from 101% to 82%.

First: Cn1cccc1-c1cc2n(n1)CCC(=O)N2CC(=O)Nc1ccc(F)cc1Cl
Second: CCOC(=O)c1ccc(N2CCN(c3ccc(F)cc3)CC2)c(NC(=O)Nc2cccc(OC)c2)c1
The survival of the first is lower: 63% for the first, 67% for the second.

`Cc1nn(C(=O)c2cccc(F)c2)c(C)c1S(=O)(=O)N1CCCCCC1` and `COc1ccc(CCNC(=O)c2ccc3c(c2)nc2n3CCCCC2)cc1OC` are the same in survival: 84% for the first, 84% for the second.

Going from `CCOC(=O)c1ccc(N2CCN(c3cccc(Cl)c3)CC2)c(NC(=O)Nc2ccc(Cl)cc2)c1` to `CCOc1ccc(CNC(=O)c2ccc3c(c2)nc2n3CCC(C)C2)cc1OC` (stereo not given), the survival falls from 76% to 73%.

Compared with `Fc1cccc(NCc2cccn2-c2nnc(N3CCOCC3)s2)c1`, `CCOc1ccc(CCNC(=O)c2ccc3c(c2)nc2n3CCOC2)cc1OCC` is lower in survival: 77% for the first, 63% for the second.

`CCCCN(Cc1ccccc1)C(=O)c1oc(=O)c2ccccc2c1-c1ccc(C)cc1` was tested, and the survival was 0% (active).
In the case of `Cc1ccc(-c2c(C(=O)N(C)Cc3ccccc3)oc(=O)c3ccccc23)cc1`, the survival is reported as 11% (active).
With `COc1cccc(C2=CC(c3cc(Br)ccc3F)n3nnnc3N2)c1` (stereo not given) the survival was -4% (active).
For `Cc1ccc2c(c1)-c1ncc(C(=O)c3ccccc3O)cc1CO2`, the survival was -7% (active).
`O=C(c1cnc2c(c1)COc1ccccc1-2)c1ccccc1O` was tested, and the survival was 5% (active).
With `CCOC(=O)c1ccc(N2CCN(c3cccc(OC)c3)CC2)c(NC(=O)Nc2ccc(OCC)cc2)c1` the survival was -6% (active).
`COc1ccc(CCNC(=O)c2ccc3c(c2)nc2n3CCOC2)cc1OC` was tested, and the survival was -4% (active).
In the case of `O=C(NCc1ccccc1Br)c1ccc2c(c1)nc1n2CCOC1`, the survival is reported as -3% (active).
`CCOc1ccc(CNC(=O)c2ccc3c(c2)nc2n3CCOC2)cc1OC` was tested, and the survival was 1% (active).
